Reference: the supplement of paper PMC11001985

Compound: C#CCNC(=O)CCSSCCC(=O)NCCc1ccc(C=O)c(C=O)c1
Test: lysine labeling ratio R10:1 (500 µM / 50 µM probe), SILAC-ABPP in living cells; higher = lower intrinsic lysine reactivity toward the probe, active = 2 or less
Details: HeLa; probe concentrations 500 vs 50 µM
Method in brief: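 Forward and reverse SILAC label swaps were used with living light and heavy HeLa cells in PBS at room temperature, which were given an alkyne-tagged, disulfide-linked lysine probe at 50 µM or 500 µM. R is the per-lysine filtered median high-probe/low-probe MS1 peptide ratio, with the median then taken across both swap directions. Values are limited to 20.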

UniProt P01024, sequence (P01024 whole entry): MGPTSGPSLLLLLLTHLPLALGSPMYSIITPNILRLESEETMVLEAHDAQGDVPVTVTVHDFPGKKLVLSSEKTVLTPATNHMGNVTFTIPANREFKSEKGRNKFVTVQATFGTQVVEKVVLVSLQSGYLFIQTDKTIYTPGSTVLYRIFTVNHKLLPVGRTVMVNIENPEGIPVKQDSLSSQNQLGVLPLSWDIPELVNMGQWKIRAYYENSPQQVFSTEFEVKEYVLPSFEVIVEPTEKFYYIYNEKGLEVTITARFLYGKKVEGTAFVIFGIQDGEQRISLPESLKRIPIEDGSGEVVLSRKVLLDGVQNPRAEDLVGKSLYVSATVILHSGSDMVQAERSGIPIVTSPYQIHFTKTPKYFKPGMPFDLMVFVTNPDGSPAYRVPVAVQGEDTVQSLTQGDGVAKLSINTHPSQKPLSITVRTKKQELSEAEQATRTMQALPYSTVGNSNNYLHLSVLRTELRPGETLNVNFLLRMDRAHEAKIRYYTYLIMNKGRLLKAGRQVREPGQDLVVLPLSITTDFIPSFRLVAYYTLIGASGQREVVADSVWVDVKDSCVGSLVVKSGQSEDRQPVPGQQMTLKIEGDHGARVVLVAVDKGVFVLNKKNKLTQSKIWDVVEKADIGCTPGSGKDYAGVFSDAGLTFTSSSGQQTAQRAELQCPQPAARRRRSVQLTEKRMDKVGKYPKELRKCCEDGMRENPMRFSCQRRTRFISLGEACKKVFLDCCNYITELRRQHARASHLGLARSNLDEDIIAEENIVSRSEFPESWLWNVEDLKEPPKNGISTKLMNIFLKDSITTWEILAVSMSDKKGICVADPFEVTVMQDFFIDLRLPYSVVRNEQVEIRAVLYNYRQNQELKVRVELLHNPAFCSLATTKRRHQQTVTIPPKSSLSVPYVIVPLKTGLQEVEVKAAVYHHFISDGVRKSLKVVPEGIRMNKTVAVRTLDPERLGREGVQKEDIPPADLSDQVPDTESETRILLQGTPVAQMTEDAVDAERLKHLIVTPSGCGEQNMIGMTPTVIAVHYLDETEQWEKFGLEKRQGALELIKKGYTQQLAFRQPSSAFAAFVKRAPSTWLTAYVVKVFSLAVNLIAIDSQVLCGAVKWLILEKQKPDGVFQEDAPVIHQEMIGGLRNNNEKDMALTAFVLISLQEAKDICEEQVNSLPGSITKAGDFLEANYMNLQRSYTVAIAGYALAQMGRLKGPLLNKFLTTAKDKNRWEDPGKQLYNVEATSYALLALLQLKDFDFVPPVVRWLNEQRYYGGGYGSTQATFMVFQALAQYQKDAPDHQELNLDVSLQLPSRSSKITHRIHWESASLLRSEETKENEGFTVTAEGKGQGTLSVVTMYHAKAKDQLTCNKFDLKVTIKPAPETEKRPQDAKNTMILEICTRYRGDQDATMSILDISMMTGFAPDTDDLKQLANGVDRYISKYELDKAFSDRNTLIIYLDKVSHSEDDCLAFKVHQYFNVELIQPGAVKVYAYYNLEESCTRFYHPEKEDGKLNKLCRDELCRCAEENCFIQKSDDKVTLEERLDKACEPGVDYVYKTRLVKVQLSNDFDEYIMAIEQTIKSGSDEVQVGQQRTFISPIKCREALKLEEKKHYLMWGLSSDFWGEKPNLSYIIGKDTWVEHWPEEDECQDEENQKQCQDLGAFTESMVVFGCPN
UniProt P61981, sequence (P61981 whole entry): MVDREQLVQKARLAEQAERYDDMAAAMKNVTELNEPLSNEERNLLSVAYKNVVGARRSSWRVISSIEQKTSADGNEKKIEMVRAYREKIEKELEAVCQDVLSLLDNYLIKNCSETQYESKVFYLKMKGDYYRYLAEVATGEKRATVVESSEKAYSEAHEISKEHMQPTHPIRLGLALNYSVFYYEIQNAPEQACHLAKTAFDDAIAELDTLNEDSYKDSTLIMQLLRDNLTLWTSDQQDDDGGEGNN
UniProt P32004, sequence (P32004 whole entry): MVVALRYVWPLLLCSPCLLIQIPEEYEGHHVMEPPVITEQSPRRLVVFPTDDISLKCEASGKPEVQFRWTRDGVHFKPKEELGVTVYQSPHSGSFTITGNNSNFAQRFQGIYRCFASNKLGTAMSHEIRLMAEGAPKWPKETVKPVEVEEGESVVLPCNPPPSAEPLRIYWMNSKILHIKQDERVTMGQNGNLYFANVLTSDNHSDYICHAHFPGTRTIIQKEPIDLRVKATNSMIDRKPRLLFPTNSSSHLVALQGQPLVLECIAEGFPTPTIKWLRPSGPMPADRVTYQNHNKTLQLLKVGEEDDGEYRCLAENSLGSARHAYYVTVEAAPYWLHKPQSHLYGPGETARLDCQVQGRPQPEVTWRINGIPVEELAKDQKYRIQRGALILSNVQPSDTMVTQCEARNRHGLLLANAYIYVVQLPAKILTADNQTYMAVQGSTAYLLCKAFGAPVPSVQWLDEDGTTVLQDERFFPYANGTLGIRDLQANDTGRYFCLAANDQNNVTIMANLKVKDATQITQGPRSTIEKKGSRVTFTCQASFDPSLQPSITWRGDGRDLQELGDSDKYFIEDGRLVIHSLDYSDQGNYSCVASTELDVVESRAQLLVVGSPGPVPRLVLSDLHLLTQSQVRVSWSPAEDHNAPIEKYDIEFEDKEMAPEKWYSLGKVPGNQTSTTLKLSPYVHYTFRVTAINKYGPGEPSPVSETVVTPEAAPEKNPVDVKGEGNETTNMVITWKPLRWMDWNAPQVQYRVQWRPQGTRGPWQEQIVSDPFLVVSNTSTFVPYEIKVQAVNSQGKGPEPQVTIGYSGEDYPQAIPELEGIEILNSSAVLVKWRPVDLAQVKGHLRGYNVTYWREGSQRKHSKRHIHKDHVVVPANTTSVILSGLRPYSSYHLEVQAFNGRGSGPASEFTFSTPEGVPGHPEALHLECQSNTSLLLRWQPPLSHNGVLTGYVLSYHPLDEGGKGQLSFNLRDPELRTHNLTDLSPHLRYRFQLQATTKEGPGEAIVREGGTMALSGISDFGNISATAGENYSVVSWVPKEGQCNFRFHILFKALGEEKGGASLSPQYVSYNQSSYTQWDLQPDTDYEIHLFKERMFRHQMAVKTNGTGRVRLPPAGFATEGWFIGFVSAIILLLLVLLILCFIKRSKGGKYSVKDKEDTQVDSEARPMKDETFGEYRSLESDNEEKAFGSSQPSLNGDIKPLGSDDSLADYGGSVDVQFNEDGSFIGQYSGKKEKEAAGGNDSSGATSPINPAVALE
UniProt P07814, sequence (P07814 whole entry): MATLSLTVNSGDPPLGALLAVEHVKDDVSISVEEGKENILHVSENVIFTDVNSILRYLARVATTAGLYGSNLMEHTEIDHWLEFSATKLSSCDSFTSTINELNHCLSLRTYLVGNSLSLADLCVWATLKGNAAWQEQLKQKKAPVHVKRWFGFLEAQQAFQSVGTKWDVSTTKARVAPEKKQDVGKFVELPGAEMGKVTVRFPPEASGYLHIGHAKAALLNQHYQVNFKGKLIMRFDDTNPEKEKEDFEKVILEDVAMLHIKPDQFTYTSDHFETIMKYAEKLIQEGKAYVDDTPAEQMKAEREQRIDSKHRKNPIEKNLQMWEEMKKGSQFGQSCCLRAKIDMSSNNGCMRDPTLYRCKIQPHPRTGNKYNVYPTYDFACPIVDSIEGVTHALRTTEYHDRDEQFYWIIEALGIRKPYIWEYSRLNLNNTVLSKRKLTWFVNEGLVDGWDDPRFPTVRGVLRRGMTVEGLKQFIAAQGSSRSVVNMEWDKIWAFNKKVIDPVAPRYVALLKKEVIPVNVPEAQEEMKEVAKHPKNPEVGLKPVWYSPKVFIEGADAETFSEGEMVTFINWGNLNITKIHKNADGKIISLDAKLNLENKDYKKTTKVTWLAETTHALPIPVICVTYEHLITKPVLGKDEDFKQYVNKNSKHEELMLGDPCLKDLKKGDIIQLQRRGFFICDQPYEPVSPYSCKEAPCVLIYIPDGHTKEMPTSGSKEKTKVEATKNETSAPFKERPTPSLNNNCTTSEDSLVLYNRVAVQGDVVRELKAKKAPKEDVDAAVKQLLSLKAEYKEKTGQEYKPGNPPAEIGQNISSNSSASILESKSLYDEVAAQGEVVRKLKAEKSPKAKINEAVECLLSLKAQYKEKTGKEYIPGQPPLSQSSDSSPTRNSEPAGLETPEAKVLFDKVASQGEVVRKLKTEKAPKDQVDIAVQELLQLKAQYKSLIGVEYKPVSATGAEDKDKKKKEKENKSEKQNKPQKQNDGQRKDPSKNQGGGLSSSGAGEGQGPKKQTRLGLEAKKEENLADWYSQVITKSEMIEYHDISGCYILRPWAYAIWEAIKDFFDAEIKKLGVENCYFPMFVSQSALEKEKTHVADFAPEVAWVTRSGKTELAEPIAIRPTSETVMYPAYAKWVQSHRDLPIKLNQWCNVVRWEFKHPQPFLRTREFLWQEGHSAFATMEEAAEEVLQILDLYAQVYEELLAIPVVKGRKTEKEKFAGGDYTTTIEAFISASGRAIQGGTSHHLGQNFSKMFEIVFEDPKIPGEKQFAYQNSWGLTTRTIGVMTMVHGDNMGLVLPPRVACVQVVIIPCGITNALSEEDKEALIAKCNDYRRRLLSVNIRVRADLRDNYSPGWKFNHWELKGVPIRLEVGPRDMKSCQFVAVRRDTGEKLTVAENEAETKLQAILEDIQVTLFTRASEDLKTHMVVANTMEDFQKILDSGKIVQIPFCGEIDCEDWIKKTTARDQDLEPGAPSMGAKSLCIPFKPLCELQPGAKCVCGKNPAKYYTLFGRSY
UniProt P04083, sequence (P04083 whole entry): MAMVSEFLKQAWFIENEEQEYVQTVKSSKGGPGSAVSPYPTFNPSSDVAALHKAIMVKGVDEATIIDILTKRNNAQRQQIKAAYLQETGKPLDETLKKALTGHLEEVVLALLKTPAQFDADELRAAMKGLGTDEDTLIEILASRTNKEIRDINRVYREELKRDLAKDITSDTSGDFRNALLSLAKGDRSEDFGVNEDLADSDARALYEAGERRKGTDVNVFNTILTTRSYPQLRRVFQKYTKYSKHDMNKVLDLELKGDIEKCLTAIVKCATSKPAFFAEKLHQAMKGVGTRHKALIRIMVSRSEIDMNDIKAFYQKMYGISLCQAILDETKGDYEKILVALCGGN

Row | Target | lysine labeling ratio R10:1
1 | ANXA1 (lysine site: K214) (UniProt P04083) | 6.33 (inactive)
2 | ITGA1 (lysine site: K711) (UniProt P56199) | 3.16 (inactive)
3 | C3 (lysine site: K1051) (UniProt P01024) | 6.25 (inactive)
4 | UniProt P61981 (lysine site: K142) | 3.71 (inactive)
5 | C3 (lysine site: K692) (UniProt P01024) | 7.71 (inactive)
6 | CLU (lysine site: K62) (UniProt P10909) | 1.13 (active)
7 | TGFBR3 (lysine site: K685) (UniProt Q03167) | 1.81 (active)
8 | DAG1 (lysine site: K500) (UniProt Q14118) | 4.65 (inactive)
9 | TKT (lysine site: K543) (UniProt P29401) | 9.07 (inactive)
10 | RCC2 (lysine site: K124) (UniProt Q9P258) | 1.8 (active)
11 | L1CAM (lysine site: K568) (UniProt P32004) | 3.06 (inactive)
12 | AGRN (lysine site: K383) (UniProt O00468) | 12.9 (inactive)
13 | MYH9 (lysine site: K1389) (UniProt P35579) | 2.38 (inactive)
14 | DDX5 (lysine site: K56) (UniProt P17844) | 2.69 (inactive)
15 | UniProt O94991 (lysine site: K280) | 1.34 (active)
16 | PRDX6 (lysine site: K56) (UniProt P30041) | 3.23 (inactive)
17 | UniProt P83881 (lysine site: K38) | 1.61 (active)
18 | ATP2A2 (lysine site: K757) (UniProt P16615) | 1.36 (active)
19 | PPT1 (lysine site: K174) (UniProt P50897) | 1.29 (active)
20 | SPTAN1 (lysine site: K1432) (UniProt Q13813) | 0.77 (active)
21 | UniProt P63000 (lysine site: K153) | 2.29 (inactive)
22 | UniProt P60842 (lysine site: K309) | 1.73 (active)
23 | EPRS (lysine site: K435) (UniProt P07814) | 2.68 (inactive)
